From PubChem BioAssay AID504850 (National Center for Advancing Translational Sciences (NCATS), 2011) come the findings set out here.

Where “and” joins values, the source holds several entries; their conditions need not be identical. Equal values may be shown once. About 1,200 (52%) of roughly 2,300 compounds were called active. Not shown: some 34% with an inconclusive outcome. Calls follow the shape of the dose curve; as a rule, active = well fitted inhibition curve with a large enough effect; inconclusive = small, poorly fitted or top-dose-only effect, or effect the other way; inactive = no such curve, though single readings can be large or run the other way. The set was probably picked from earlier hits. The list shows a part of the results.
% is scaled to controls: 0 for no effect and ±100 for the full control effect; potency is read from the fitted curve at half-maximal effect.

The assay in a line: Confirmation screen for delayed death inhibitors of the malarial parasite plastid, 48 hour incubation. Also: nearly all actives have a fitted effect of over 65% in size. The following applies: P. falciparum-infected erythrocytes, luciferase growth; series mostly up to 28.7 µM; activity change, negative = inhibition: at the top concentration. The source says: The goal of this screen is to discover new antimalarial compounds that act by inhibiting the development of the apicoplast in the malarial parasite Plasmodium falciparum. The biochemical processes that make this organelle essential for erythrocytic stage parasites are not well understood. However, antibiotics, such as azithromycin and tetracycline, which target the apicoplast translational machinery, have a potent antimalarial effect. […] We have developed a cell-based assay that measures parasite growth based on the expression of an integrated copy of a firefly luciferase reporter. To detect small molecules that cause this "delayed death phenotype, erythrocytes infected with the luciferase-expressing parasites were incubated with compounds for either one or two generations, corresponding to 48 and 96 hours, respectively. Compounds that inhibit parasite growth in the second generation, but not the first, should be enriched in antimalarials that target the apicoplast. Growth inhibition is detected by a decrease in luciferase activity. MLPCN Grant: R21 NS059500 Assay Provider: David Fidock and Eric Ekland, Columbia University Keywords: NIH Roadmap, MLPCN, MLI, MLSMR, qHTS, NCGC, qHTS, malaria, luciferase, viability
Four microliters of culture medium (RPMI 1640 with 0.5% w/v Albumax (GIBCO), 24 mM sodium bicarbonate and 10 ug/mL gentamycin) were dispensed by a Multi-drop Combi into white solid 1536-well plates (Grenier) and 23 nL compound was added by a pin tool. Four microliters of infected erythrocytes (2% hematocrit, 0.1% parasitemia final concentration) in culture medium were dispensed and the plates incubated for 48 hours at 37 C in 5% CO2. Two microliters of luciferase detection reagent was added and luminescence was detected by a ViewLux (PerkinElmer) reader.
For the compound `Fc1ccc(C[n+]2c(-c3ccccc3)cc(-c3ccccc3)cc2-c2ccccc2)cc1`, the Potency is 2.82 µM (active).

With `Cn1c(=O)oc2cc(NC(=O)CCl)ccc21`, the Potency is 0.794 µM (active).

As to `C=C1C(=O)O[C@@H]2C[C@@H](C)[C@@H]3C=CC(=O)[C@@]3(C)[C@@H](O)[C@H]12`, the Potency was 1.58 µM (active).

For the compound `C[C@@H]1C[C@@H]([C@H](O)CC2CC(=O)NC(=O)C2)C(=O)[C@@H](C)C1`, the Potency is 0.891 µM (active).

For the compound `CCN1CCN(Cc2nc3ccc([N+](=O)[O-])cc3c(=O)n2-c2ccccc2F)CC1`, the “activity change, negative = inhibition” value is 6.69% (inactive).

As for `Clc1ccccc1CN1CCNCC1`, the “activity change, negative = inhibition” value was -9.24% (inactive).

With `Cc1ccc(N2C(=O)NC(=O)/C(=C\C=C\c3ccco3)C2=O)cc1`, the “activity change, negative = inhibition” value was -20.3% (inactive).

For the compound `C[C@@H]1C[C@@H]2O[C@H]2/C=C\C=C\C(=O)Cc2c(Cl)c(O)cc(O)c2C(=O)O1`, the Potency is 7.08 µM (active).

For `CCCCN=C[C@]12CCC(O)CC1(O)CCC1[C@@H]2CC[C@]2(C)[C@H](C3C=CC(=O)O3)CCC12O` (some centres not stated), the “activity change, negative = inhibition” value was -20.3% (inactive).

For `CCC(C(=O)N1CCC2(CC1)OCCO2)n1c2ccccc2c2nc(=O)cc(C)n21` (configuration not stated), the Potency is 11.2 µM (active).

Consider `CN1CCc2cc3c(c4c2C1Cc1ccccc1-4)OCO3` (configuration not stated), for which the Potency was 0.562 µM (active).

As for `C=C1C(=O)O[C@H]2C[C@@H](C)[C@@H]3C=CC(=O)[C@@]3(C)C[C@H]12`, the Potency was 2 µM (active).

Consider `O=C(CCl)Nc1nccs1`, for which the Potency was 5.01 µM (active).

For the compound `CC[n+]1c(-c2ccccc2)c2cc(N)ccc2c2ccc(N)cc21`, the Potency is 1 µM (active).

`C[n+]1c2cc(N)ccc2cc2ccc(N)cc21`: the Potency is 1 µM (active).

On to `CC[C@H]1CN2CCc3cc(OC)c(OC)cc3[C@@H]2C[C@@H]1C[C@H]1NCCc2cc(OC)c(OC)cc21`, for which the Potency was 0.316 µM (active).

In the case of `CCCCCCn1c(=O)c(C(=O)Nc2ncccc2O)c(O)c2ccccc21`, the “activity change, negative = inhibition” value is -9.27% (inactive).

As to `CC[C@H]1CN2CCc3cc(OC)c(OC)cc3[C@H]2C[C@@H]1C[C@@H]1NCCc2cc(OC)c(OC)cc21`, the Potency is 0.562 µM (active).

On to `CC(C)c1ccc(N2C(=O)NC(=O)/C(=C\C=C\c3ccco3)C2=O)cc1`, for which the “activity change, negative = inhibition” value is -10.9% (inactive).

For `COC(=O)C1=C(c2ccc(F)cc2OCc2ccccc2)C[C@@H]2CC[C@H]1N2C(=O)NCc1ccccc1Br`, the Potency is 1.78 µM (active).

For `C=C1C(O)[C@@H]2O[C@]3(CC[C@H](/C=C/C(C)[C@@H]4CC(C)=CC5(O[C@H](C[C@@](C)(O)C(=O)O)CCC5O)O4)O3)CC[C@H]2O[C@@H]1C(O)CC(C)[C@H]1OC2(CCCCO2)CCC1C` (some centres not stated), the Potency is 0.0891 µM (active).

As for `COc1ccc(Cn2c(N)c(C(=O)NCc3ccco3)c3nc4ccccc4nc32)cc1`, the Potency was 3.98 µM (active).

Take `C=CCn1c(O)c(N=Nc2c(C)n(C)n(-c3ccccc3)c2=O)c(=O)[nH]c1=S`: the Potency is 11.2 µM (active).

Take `C[C@@H]1CC[C@H]2[C@@H](C)C(=O)O[C@@H]3O[C@@]4(C)CC[C@@H]1[C@]32OO4`: the Potency was 0.0794 µM (active).

As for `C[C@H]1C[C@@H](C)C(=O)[C@@H]([C@H](O)CC2CC(=O)NC(=O)C2)C1`, the Potency is 0.0794 µM (active).

On to `Cc1ccc(C(C)C)c(OCC(=O)N2CCN(Cc3nc4cc([N+](=O)[O-])ccc4n3C)CC2)c1`, for which the “activity change, negative = inhibition” value was -9.32% (inactive).

As for `CCn1c(=O)oc2cc(NC(=O)CCl)ccc21`, the Potency is 2.24 µM (active).

Turning to `COC(=O)C1=C(c2ccccc2OCc2ccccc2)C[C@@H]2CC[C@H]1N2C(=O)NCCOc1ccc(OC)cc1`, the Potency is 12.6 µM (active).

As for `CC(C)c1oc(=O)cc2c1[C@@H](O)[C@H]1OC(=O)[C@@]3(C)CC[C@@H](O)[C@@]2(C)C13` (some centres not stated), the Potency is 8.91 µM (active).

In the case of `CC(C)CCOP(N)(=O)Oc1ccccc1` (configuration not stated), the Potency was 4.47 µM (active).

For `CC(=O)N1CC(=O)Nc2ccc(Cl)cc2C1c1ccccc1` (configuration not stated), the “activity change, negative = inhibition” value is -10.3% (inactive).

`C[C@@H]1CC[C@H]2[C@@H](C)C(=O)O[C@@H]3OC4(C)CC[C@@H]1C32OO4` (some centres not stated): the Potency was 0.0447 µM (active).

As for `CN(C)[C@@H]1C(=O)C(C(N)=O)=C(O)[C@@]2(O)C(=O)C3=C(O)c4c(O)cccc4[C@@](C)(O)C3[C@H](O)C12` (some centres not stated), the Potency was 5.01 µM (active).

`C[n+]1c(-c2ccccc2)cc(-c2ccc(Cl)cc2)cc1-c1ccccc1`: the Potency is 2 µM (active).

As to `Cn1cc([N+](=O)[O-])c(C(=O)Nc2ccc3c(C(F)(F)F)cc(=O)oc3c2)n1`, the “activity change, negative = inhibition” value is 15.8% (inactive).

`Cn1c(O)c(C=NC2C(=O)C3(C)CCC2C3(C)C)c(=O)n(C)c1=O` (configuration not stated): the “activity change, negative = inhibition” value is -0.717% (inactive).

Take `O=C1NC(=O)N(c2ccccc2)C(=O)/C1=C/C=C/c1ccco1`: the “activity change, negative = inhibition” value is -14.3% (inactive).

With `COC(=O)c1nc(-c2ccc3c(n2)C(=O)C(N)=C(OC)C3=O)c(N)c(-c2ccc(OC)c(OC)c2O)c1C`, the Potency was 0.562 µM (active).

As for `COc1ccc(-c2cc(-c3ccccc3)[n+](C)c(-c3ccccc3)c2)cc1`, the Potency is 3.16 µM (active).

Consider `CN1C2CCC1/C(=C/c1ccccn1)C(=O)/C2=C\c1ccccn1`, for which the Potency is 0.251 µM (active).

As for `O=[N+]([O-])c1ccc(NC2CCCC2)c2ccncc12`, the “activity change, negative = inhibition” value was -2.56% (inactive).

For `CCOC(=O)COc1ccc2c(c1)c(C(C)=O)c(C)n2Cc1ccccc1`, the “activity change, negative = inhibition” value was -25.7% (inactive).

`C=C[C@H]1CN2CC[C@H]1C[C@@H]2[C@@H](O)c1ccnc2ccccc12`: the Potency is 0.251 µM (active).

For `CN1C[C@H](C(=O)N[C@]2(C)O[C@@]3(O)[C@@H]4CCCN4C(=O)[C@H](Cc4ccccc4)N3C2=O)C[C@@H]2c3cccc4[nH]cc(c34)C[C@H]21`, the Potency is 2.82 µM (active).

Take `CC[C@H]1CN2CCc3cc(OC)c(OC)cc3C2C[C@@H]1C[C@H]1NCCc2cc(OC)c(OC)cc21` (some centres not stated): the Potency was 0.0501 µM (active).

Turning to `CCN(CC)Cc1cc(Nc2ccnc3cc(Cl)ccc23)ccc1O`, the Potency is 79.4 nM (active) and 22.4 nM (active).

As for `Oc1ccc(-[n+]2c(-c3ccccc3)cc(-c3ccccc3)cc2-c2ccccc2)cc1`, the Potency was 0.708 µM (active).

As for `C[C@]12CCC3C(CCC4=CC(O)CC[C@@]43/C=N/O)C1(O)CCC2C1=CC(=O)OC1` (some centres not stated), the “activity change, negative = inhibition” value was -24% (inactive).

With `CN(C)c1ccc(C(=O)N/N=C/C23CC[C@@H](O)CC2(O)CC[C@@H]2[C@@H]3CCC3(C)C(C4=CC(=O)OC4)CCC23O)cc1` (some centres not stated), the Potency was 12.6 µM (active).

In the case of `COc1cc(C(=O)N/N=C/C23CC[C@@H](O)CC2(O)CC[C@@H]2[C@@H]3CCC3(C)C(C4=CC(=O)OC4)CCC23O)ccc1O` (some centres not stated), the “activity change, negative = inhibition” value was -13.3% (inactive).

In the case of `O=c1oc2ccccc2c(O)c1[C@H]1c2ccc(O)cc2Oc2c1c(=O)oc1ccccc21`, the “activity change, negative = inhibition” value was -10% (inactive).

On to `COc1ccc(C(=O)N/N=C/C23CC[C@@H](O)CC2(O)CC[C@@H]2[C@@H]3CCC3(C)C(C4=CC(=O)OC4)CCC23O)cc1` (some centres not stated), for which the “activity change, negative = inhibition” value was -16% (inactive).

With `O=C(/C=C/c1cccs1)c1cc(Cl)ccc1OC(=O)N1CCOCC1`, the Potency was 14.1 µM (active).

`Cc1cc2ccccn2c1C(C[N+](=O)[O-])c1c(F)cccc1Cl` (configuration not stated): the Potency was 12.6 µM (active).

`O=C(NC1CC2CCCC(C1)N2)c1ccccc1` (configuration not stated): the Potency was 10 µM (active).

In the case of `CCCNS(=O)(=O)c1ccc(OCC(=O)N2CCN(Cc3ccc4c(c3)OCO4)CC2)c(C)c1`, the Potency was 12.6 µM (active).

As for `O=[N+]([O-])c1cccc2c([As](=O)(O)O)cccc12`, the Potency is 3.55 µM (active).

With `C[C@@H]1O[C@@H](O[C@H]2C[C@@H](O)[C@]3(CO)[C@@H]4C(CC[C@]3(O)C2)[C@@]2(O)CC[C@H](C3COC(=O)C3)[C@@]2(C)C[C@H]4O)[C@H](O)[C@H](O)[C@H]1O` (some centres not stated), the “activity change, negative = inhibition” value is -14.7% (inactive).

In the case of `CCOP(=O)(OCC)C(O)c1ccc(OC)cc1OC` (configuration not stated), the “activity change, negative = inhibition” value was -11.5% (inactive).

On to `CCOc1cc2c(cc1OCC)-n1cccc1C(c1ccccc1F)NC2` (configuration not stated), for which the Potency is 10 µM (active).

With `C=C1C(=O)O[C@@H]2C[C@@H](C)[C@@H]3C=CC(=O)[C@@]3(C)[C@@H](OC(=O)CC(=O)O[C@H]3[C@@H]4C(=C)C(=O)O[C@@H]4C[C@@H](C)[C@@H]4C=CC(=O)[C@]43C)[C@H]12`, the Potency is 0.398 µM (active).

For the compound `O=C1/C(=C/c2ccccc2)C[C@@]2(O)[C@H]3Cc4ccc(O)c5c4[C@@]2(CCN3CC2CC2)C1O5` (some centres not stated), the Potency is 5.01 µM (active).
